# Source: ChEMBL document CHEMBL3433997, “St. Jude Leishmania screening dataset” (2016)
# Tests used:
# Type in all cases: functional
# [1] = biological target: Solute carrier family 2, facilitated glucose transporter member 1 (Homo sapiens) (UniProt P11166); test: ST_JUDE_LEISH: Cytotoxicity at 2uM final concentration against transgenic Leishmania Mexicana promastigotes LmGLUT1 that are glucose transport deficient and complemented with the human glucose transporter GLUT1. Activity is measured by DNA content using SYBR green in vitro
# [2] = biological target: Hexose transporter 1 (Plasmodium falciparum) (UniProt O97467); test: ST_JUDE_LEISH: Cytotoxicity at 2uM final concentration against transgenic Leishmania Mexicana promastigotes LmPfHT that are glucose transport deficient and complemented with the Plasmodium falciparum hexose transporter. Activity is measured by DNA content using SYBR green in vitro
# [3] = biological target: Glucose transporter (Leishmania mexicana) (UniProt O61059); test: ST_JUDE_LEISH: Cytotoxicity at 2uM final concentration against transgenic Leishmania Mexicana promastigotes LmGT2 that are glucose transport deficient and complemented with the L. Mexicana glucose transporter 2. Activity is measured by DNA content using SYBR green in vitro
# Chain of Solute carrier family 2, facilitated glucose transporter member 1 (Homo sapiens) (P11166 whole entry): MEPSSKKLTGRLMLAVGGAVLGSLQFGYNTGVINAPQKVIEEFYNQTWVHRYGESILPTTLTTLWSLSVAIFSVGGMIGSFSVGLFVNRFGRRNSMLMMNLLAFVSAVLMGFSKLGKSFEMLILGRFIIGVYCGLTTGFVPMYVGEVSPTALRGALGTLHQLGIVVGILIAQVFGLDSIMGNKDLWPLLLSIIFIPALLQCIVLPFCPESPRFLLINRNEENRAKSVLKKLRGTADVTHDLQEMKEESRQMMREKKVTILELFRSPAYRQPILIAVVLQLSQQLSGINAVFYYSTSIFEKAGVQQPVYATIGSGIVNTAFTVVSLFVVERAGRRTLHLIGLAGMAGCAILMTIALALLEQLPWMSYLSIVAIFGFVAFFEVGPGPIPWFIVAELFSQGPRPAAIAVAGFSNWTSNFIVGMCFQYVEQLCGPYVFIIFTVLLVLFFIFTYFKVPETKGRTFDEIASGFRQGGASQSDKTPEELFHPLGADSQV
SMILES,inhibition [1],inhibition [2],inhibition [3]
COc1ccc2nccc([C@@H](O)CN3CCC(NCc4nc5c(C#N)cccc5[nH]4)CC3)c2c1,3.6%,3.33%,3.84%
CCOc1cccc(C(=O)Nc2cccc(CN3CCCN(Cc4ccc(O)cc4)CC3)c2)c1,3.17%,3.14%,5.38%
O=C(NCC1CCN(Cc2ccc3c(c2)OCCO3)C1)c1cc(-c2cccc(C(F)(F)F)c2)cs1 (configuration not stated),-2.67%,-0.91%,2.27%
CC(C)(C)c1ccc(CNC(=O)c2ccc(-c3nc4cc(C(C)(C)C)ccc4[nH]3)cc2)cc1,4.41%,4.23%,1.77%
Cc1ccc(NC(=O)Nc2ccc(I)c(OCCN(C)C)c2)cc1Cl,10.6%,7.2%,5.01%
CN1CCN(Cc2ccc(-c3ccc4c(Nc5cc(O)c(Cl)cc5F)ccnc4c3)o2)CC1,7.47%,4.6%,4.5%
COc1ccc2nc(-c3ccc(C(=O)NCCCN4CCN(c5cc(Cl)ccc5OC)CC4)cc3OC)[nH]c2c1,2.79%,1.93%,3.01%
O=C1c2ccc([N+](=O)[O-])cc2C(=O)N1c1ccc2[nH]ncc2c1,2.79%,1.54%,0.95%
CN1CCCC1CCNCc1cccc(-c2cnc(N3CCCC(C)(C)C3)nc2)c1 (configuration not stated),108%,103%,104%
CC[C@H](C)CNC(=O)c1cncc(-c2cccc(CNC3Cc4ccccc4C3)c2)c1,-0.1%,0.31%,-1.15%
Cc1cc(NCCCCCCN)nc(Nc2ccc(Cl)cc2)n1,5.87%,5.27%,-0.67%
COc1cc2nccc(Nc3ccc(OCc4ccc(NC(C)=O)cc4)cc3)c2cc1OC,5.38%,7.36%,2.65%
Cc1c(-c2cccc(C(C)(C)NCCCN3CCCCC3)c2)cnc(N)c1C,-0.39%,-0.25%,0.62%
CC(C)NC(C)(C)CN(Cc1ccc(-c2ccc(C(F)(F)F)cc2)cc1)C(=O)Cn1c(CCc2cccc(F)c2F)nc(=O)c2ccccc21,0.37%,-0.61%,-0.1%
